ChEMBL document CHEMBL1201862, “PubChem BioAssay data set” (2004)
In all, about 400,000 compounds went through this assay and about 2,100 (0.53%) were called active. Roughly 14% stayed inconclusive and do not appear here. The rule behind the calls is not given here. The full list was thinned out, with actives kept by preference.

Molecular target: Ataxin-2 (Homo sapiens) (UniProt Q99700)
Assay: qHTS for Inhibitors of ATXN expression.
Assay type: functional

Ataxin-2 (Homo sapiens), sequence (Q99700 whole entry): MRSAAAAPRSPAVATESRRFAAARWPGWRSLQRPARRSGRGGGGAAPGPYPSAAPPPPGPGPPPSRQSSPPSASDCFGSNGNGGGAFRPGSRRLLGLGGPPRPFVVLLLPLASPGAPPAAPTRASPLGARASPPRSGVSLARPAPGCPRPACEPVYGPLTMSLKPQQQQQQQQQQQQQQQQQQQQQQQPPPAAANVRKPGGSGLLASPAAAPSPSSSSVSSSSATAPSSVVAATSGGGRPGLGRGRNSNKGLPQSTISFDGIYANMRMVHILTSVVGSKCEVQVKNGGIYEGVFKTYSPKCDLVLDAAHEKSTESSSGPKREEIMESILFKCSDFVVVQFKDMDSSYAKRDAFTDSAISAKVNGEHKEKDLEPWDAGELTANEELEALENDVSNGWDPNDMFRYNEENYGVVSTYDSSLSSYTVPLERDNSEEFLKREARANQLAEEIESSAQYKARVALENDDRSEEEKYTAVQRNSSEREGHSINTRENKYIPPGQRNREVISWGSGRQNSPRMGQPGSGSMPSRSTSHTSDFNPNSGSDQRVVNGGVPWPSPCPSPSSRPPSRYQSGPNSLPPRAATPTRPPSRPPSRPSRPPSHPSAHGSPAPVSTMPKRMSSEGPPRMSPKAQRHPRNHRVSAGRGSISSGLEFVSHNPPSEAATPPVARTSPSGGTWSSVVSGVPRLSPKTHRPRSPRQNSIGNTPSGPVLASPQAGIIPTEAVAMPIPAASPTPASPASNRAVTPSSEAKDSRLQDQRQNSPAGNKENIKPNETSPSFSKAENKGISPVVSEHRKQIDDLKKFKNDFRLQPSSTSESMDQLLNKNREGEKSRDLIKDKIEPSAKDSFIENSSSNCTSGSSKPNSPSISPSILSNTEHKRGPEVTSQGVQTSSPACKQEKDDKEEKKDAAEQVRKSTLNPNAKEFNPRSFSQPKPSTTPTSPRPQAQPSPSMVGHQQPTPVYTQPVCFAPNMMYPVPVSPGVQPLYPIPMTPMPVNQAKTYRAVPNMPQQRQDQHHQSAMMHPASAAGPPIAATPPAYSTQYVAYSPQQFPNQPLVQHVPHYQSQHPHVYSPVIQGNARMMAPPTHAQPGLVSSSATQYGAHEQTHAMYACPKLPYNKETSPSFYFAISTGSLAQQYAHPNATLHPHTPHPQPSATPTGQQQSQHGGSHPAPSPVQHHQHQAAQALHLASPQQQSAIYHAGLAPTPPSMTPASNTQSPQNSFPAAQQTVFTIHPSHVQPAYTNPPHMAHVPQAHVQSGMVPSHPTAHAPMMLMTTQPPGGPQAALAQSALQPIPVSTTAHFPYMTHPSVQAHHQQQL

Row | Structure (SMILES) | Potency
1 | Cc1occc1C(=O)N/N=C/c1cccc2ccccc12 | inactive
2 | O=Cc1ccc(O)c2ncccc12 | inactive
3 | CN(O)C(=S)c1ccccc1 | 8.91 µM (active)
4 | O=C(OCC(=O)N(c1ccccc1)C1CCCCC1)c1ccc(CO)cc1 | inactive
5 | O=C(Nc1nc2n(n1)C(c1ccc(Cl)cc1)C=C(c1ccccc1)N2)c1ccco1 (centres undefined) | inactive
6 | COc1ccc(-c2cc(C(=O)OCC(=O)Nc3cc(C)on3)c3ccccc3n2)cc1OC | inactive
7 | COc1ccc(-c2cc(=O)oc3cc(O)ccc23)cc1 | inactive
8 | CCOC1=C2CN(S(=O)(=O)c3ccc(C)cc3)[C@H](c3cccc4ccccc34)C[C@H]2C(C#N)(C#N)C(C#N)(C#N)C1 | 12.6 µM (active)
9 | Cc1ccc(OCC(=O)Nc2ccc(CN3CCOCC3)cc2)cc1C | inactive
10 | O=C(CN1C(=O)NC2(CCCC2)C1=O)NNC(=O)c1ccccc1F | inactive
11 | COc1ccccc1NC(=S)NC(=O)CCc1ccccc1 | inactive
12 | COCCCn1/c(=N/C(=O)c2ccccc2)c(C#N)cc2c(=O)n3cccc(C)c3nc21 | inactive
13 | CC(C)c1ccc(C(=O)N2CCN(c3cnn(C)c(=O)c3Cl)CC2)cc1 | inactive
14 | CC[C@]1(c2ccccc2OC)ON(c2ccccc2C(F)(F)F)C1=O | 35.5 µM (active)
15 | Cn1c(=O)n(Cc2ccc(Br)cc2)c2ccccc21 | inactive
16 | N#Cc1nc(/C=C/c2ccc(F)cc2)oc1N1CCCCCC1 | inactive
17 | Cc1ccc(-c2nn(-c3ccccc3)c3[nH]c(=O)c(CNCc4ccccc4)cc23)cc1 | 39.8 µM (active)
18 | CC(=O)Nc1ccc2nc3ccccc3nc2c1 | inactive
19 | CCc1ccc(-c2cc(C(F)(F)F)n3nc(C(=O)Nc4cnn(Cc5ccccc5C)c4)cc3n2)s1 | inactive
20 | CCCNS(=O)(=O)c1ccc2nc(NC(=O)c3ccc(F)cc3)sc2c1 | 39.8 µM (active)
21 | COc1cccc(/C=N/NC(=S)Nc2cccc(C(=O)O)c2)c1O | inactive
22 | Cc1cccc(Cn2ncc(Cl)c(Cl)c2=O)c1 | 39.8 µM (active)
23 | CCCCN(CCCC)C(=O)c1cc2c(=O)n3cccc(C)c3nc2s1 | inactive
24 | O=C(Nc1ccccc1N1CCOCC1)c1cc(Br)c(Br)s1 | inactive
25 | CN1CCN(C2Cc3ccccc3Sc3cc(C(F)(F)F)ccc32)CC1 (centres undefined) | 39.8 µM (active)

Row | Structure (SMILES) | Potency
26 | COc1cc(/C=C(\C#N)C(=O)Nc2cc(C(F)(F)F)ccc2Cl)ccc1OCC(=O)Nc1cccc(C(F)(F)F)c1 | inactive
27 | CC(C)C[C@H]1CNC(=S)N1C[C@H]1CCCN1C[C@H](CC(C)C)N1C[C@H](Cc2ccc(O)cc2)N(CC2CCCCC2)C1=S | 35.5 µM (active)
28 | O=C(Nc1ccc2oc(=O)ccc2c1)c1ccc(-c2cccc([N+](=O)[O-])c2)o1 | 39.8 µM (active)
29 | Cc1nn2c(-c3ccccc3)c(-c3ccccc3)nc2nc1O | inactive
30 | O=C(O)COc1c(Cl)cc(/C=C2/NC(=O)NC2=O)cc1Br | inactive
31 | CNC(=O)OCc1nc(SSC(C)(C)C)n(C)c1COC(=O)NC | 23.8 µM (active)
32 | O=C(O)C(=O)/C(=C\c1ccc(Cl)cc1)c1ccc2ccccc2n1 | inactive
33 | Cc1ccc(CNC(=O)c2cc3c(=O)n4ccccc4nc3n(CC3CCCO3)c2=N)cc1 (centres undefined) | inactive
34 | COc1ccc(OC)c2cc3ccccc3cc12 | 17.8 µM (active)
35 | C=CCn1cc(/C=C/c2cc[n+](C)cc2)c2ccccc21 | inactive
36 | C=CC[C@H](CC(=O)N(CCO)Cc1ccccc1)C(=O)N[C@H](COC(=O)[C@@H](CC=C)CC(=O)OC(C)(C)C)Cc1ccccc1 | 35.5 µM (active)
37 | O=C(N/N=C/c1c(O)ccc2ccccc12)c1[nH]ncc1Br | inactive
38 | CC(C)NCC(O)Cn1c2c(c3ccccc31)CCc1c-2cnn1-c1ccccc1 (centres undefined) | 25.1 µM (active)
39 | O=[N+]([O-])c1ccc(Nc2ccccc2F)nc1 | inactive
40 | O=C(CCS(=O)(=O)c1ccc(F)cc1)Nc1nc(-c2ccncc2)cs1 | 39.8 µM (active)
41 | O=C(CCCn1c2ccccc2c(=O)c2ccccc21)Nc1cccc(Cl)c1 | inactive
42 | C[C@H]1CN([C@@H](C)CO)S(=O)(=O)c2ccc(Br)cc2O[C@@H]1CN(C)Cc1cccc(F)c1 | 25.1 µM (active)
43 | CCS(=O)(=O)N1Cc2ccccc2CC1C(=O)N(C)CC(=O)Nc1ccc(OC)cc1 (centres undefined) | inactive
44 | COC1=C(OC)C(=O)C(Sc2ccc3ccccc3c2)=CC1=O | 33.6 µM (active)
45 | C=CCOc1ccccc1CN(C(=O)CCl)c1ccc2c(c1)OCO2 | 39.8 µM (active)
46 | O=C1CCC([N+](=O)[O-])C(c2ccc3c(c2)OCO3)N1 (centres undefined) | inactive
47 | CN(c1ccccc1)S(=O)(=O)c1cc(C(=O)OCC(N)=O)ccc1Cl | inactive
48 | Cc1ccc2nc(-c3ccc(NS(=O)(=O)c4c(C)n(C)c(=O)n(C)c4=O)cc3)sc2c1 | inactive
49 | NC(=S)c1cc2ccc(O)cc2oc1=O | inactive
